Laboratory results published in the supplement of paper PMC8975748.
Counter-ions that a name gives are not always drawn.

tested on: Saccharomyces cerevisiae BY4741 SeMeCo community; test: z-score of subpopulation abundance vs DMSO median, subpopulation auxotrophic for LU; higher = larger share of this subpopulation than in DMSO controls; settings: 10 µM; 24 h; SM minimal medium; subpopulation (auxotrophy): LU
Method: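 Fluorescent four-plasmid SeMeCo (self-establishing metabolically cooperating S. cerevisiae BY4741 community; plasmids pH-mRuby2, pL-mWasabi, pU-eCFP, pM-TagRFP657) was grown 24 h in minimal SM medium with each Selleck FDA-approved drug at 10 µM in 384-well plates. Cells were fixed and imaged by high-content confocal microscopy. For each auxotrophic subpopulation (and the prototroph), a z-score gives the deviation from the DMSO vehicle-control population median.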

Row | Structure (SMILES) | z-score of subpopulation abundance
1 | NCC(O)c1ccc(O)cc1 (racemic) [(+,-)-Octopamine HCl] | -0.38
2 | Nc1ccncc1 [4-Aminopyridine] | 0.6
3 | CCOC(=O)Nc1ccc(NCc2ccc(F)cc2)cc1N [Retigabine 2HCl] | -0.86
4 | CNC1CC(N)C(O)C(OC2OC(CO)C(O)C3OC4(OC(C(N)CO)C(O)C(O)C4O)OC23)C1O (centres undefined) [Hygromycin B] | 0.34
5 | N#Cc1nn(-c2c(Cl)cc(C(F)(F)F)cc2Cl)c(N)c1[S+]([O-])C(F)(F)F (centres undefined) [Fipronil] | 0.06
6 | Oc1cccc2cccnc12 [8-Hydroxyquinoline] | -0.63
7 | CC(=O)O[C@H]1C[C@@H]2CC[C@@H]3[C@H](CC[C@@]4(C)[C@H]3C[C@H]([N+]3(C)CCCCC3)[C@@H]4OC(C)=O)[C@@]2(C)C[C@@H]1[N+]1(C)CCCCC1 [Pancuronium dibromide] | 0.2
8 | N[C@@H]1C[C@H]1c1ccccc1 [Tranylcypromine (2-PCPA) HCl] | -0.31
9 | CC1(C)SC2C(N)C(=O)N2C1C(=O)O (centres undefined) [6-Aminopenicillanic acid] | 0.32
10 | O=c1[nH]c2ccccc2n1CCCN1CCC(n2c(=O)[nH]c3cc(Cl)ccc32)CC1 [Domperidone] | 0.48
11 | CN1[C@@H]2C[C@@H](OC(=O)[C@H](CO)c3ccccc3)C[C@H]1[C@@H]1O[C@@H]12 [Scopolamine HBr] | 0.22
12 | C=CCN1C[C@H](C(=O)N(CCCN(C)C)C(=O)NCC)C[C@@H]2c3cccc4[nH]cc(c34)C[C@H]21 [Cabergoline] | 1.61
13 | CC[N+](C)(CC)CCOC(=O)C(O)(c1ccccc1)c1ccccc1 [Methylbenactyzine Bromide] | -0.58
14 | O=C(O[C@H]1C[C@H]2CC[C@@H](C1)[N+]21CCCC1)C(O)(c1ccccc1)c1ccccc1 [Trospium chloride] | -0.24
15 | NC(=O)CN1CCCC1=O [Piracetam] | 1.37
16 | COc1ccc(C(CN(C)C)C2(O)CCCCC2)cc1 (centres undefined) [Venlafaxine HCl] | -0.06
17 | O=[N+]([O-])C(Br)(CO)CO [Bronopol] | 0.26

Row | Structure (SMILES) | z-score of subpopulation abundance
18 | C[N+]12CCC(CC1)C(OC(=O)C(O)(c1ccccc1)c1ccccc1)C2 (centres undefined) [Clidinium Bromide] | 0.83
19 | C=C[C@H]1CN2CC[C@H]1C[C@H]2[C@H](O)c1ccnc2ccccc12 [Cinchonidine] | 0.59
20 | CC(C)=CCOc1c2occc2cc2ccc(=O)oc12 [Imperatorin] | 0.92
21 | CN1[C@@H]2CC[C@H]1C[C@@H](OC(=O)[C@H](CO)c1ccccc1)C2 [Hyoscyamine] | 0.31
22 | CN(C)[C@@H]1C(=O)C(C(N)=O)=C(O)[C@@]2(O)C(=O)C3=C(O)c4c(O)cccc4[C@@](C)(O)[C@H]3C[C@@H]12 [Tetracycline HCl] | -0.24
23 | COc1ccc(C=O)cc1 [p-Anisaldehyde] | -0.64
24 | CC(NC(C)(C)C)C(=O)c1cccc(Cl)c1 (centres undefined) [Amfebutamone (Bupropion) HCl] | 0.12
25 | COc1ccc2[nH]cc(CCN)c2c1 [5-Methoxytryptamine] | 1.01
26 | CN[C@@H]1[C@@H](O)[C@@H](O[C@@H]2[C@@H](O)[C@H](O[C@H]3O[C@H]([C@@H](C)O)[C@@H](O)[C@H](O)[C@H]3N)[C@@H](N)C[C@H]2N)OC[C@]1(C)O [Geneticin (G418 Sulfate)] | 0.61
27 | C[N+](C)(C)CCCCCCCCCC[N+](C)(C)C [Decamethonium Bromide] | -0.59
28 | Oc1cc(Cl)ccc1Oc1ccc(Cl)cc1Cl [Triclosan] | -0.23
29 | COc1ccc(C(CN(C)C)C2(O)CCCCC2)cc1 (centres undefined) [Venlafaxine] | 0.97
30 | O=c1cccc2n1C[C@@H]1CNC[C@H]2C1 [Cytisine] | 0.11
31 | CC[C@@H](C(N)=O)N1CCCC1=O [Levetiracetam] | -0.25
32 | CCC1=C[C@H]2CN3CCc4c([nH]c5ccccc45)[C@](C(=O)OC)(C2)[C@H]13 [Catharanthine] | -0.64
33 | CCN(C)C(=O)Oc1cccc([C@H](C)N(C)C)c1 [Rivastigmine Tartrate] | 0.44
34 | COC(=O)C1=CCCN(C)C1 [Arecoline HBr] | 0.1
